Measurements from PubChem BioAssay (NCI).
About 83,000 compounds went through this panel and 20% of them were active in at least one assay; those are over-represented in the sample as a whole.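 Cell lines were cultured in 96-well plates, exposed to a single compound concentration, and assessed for percent growth 48 hours later.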 Activity calls are given as the source filed them. Rule for the calls: active = growth percent below 10; inactive = the rest.

Columns and labels:
Test in all cases: NCI-60 one-dose screen, 48 h (100 = growth as untreated, 0 = no growth, -100 = all killed)
Conditions in all cases: 10 µM
EKVX NSCLC = system: EKVX NSCLC
SN12C renal = system: SN12C renal
UO-31 renal = system: UO-31 renal
TK-10 renal = system: TK-10 renal
ACHN renal = system: ACHN renal
CAKI-1 renal = system: CAKI-1 renal
A498 renal = system: A498 renal
CCRF-CEM leukemia = system: CCRF-CEM leukemia
MOLT-4 leukemia = system: MOLT-4 leukemia
SK-MEL-2 melanoma = system: SK-MEL-2 melanoma

Measured: growth

CCC1NC(=O)c2cc(S(N)(=O)=O)c(Cl)cc2N1 (centres undefined)
inactive: EKVX NSCLC 109% | SN12C renal 94% | UO-31 renal 98.8% | TK-10 renal 106% | ACHN renal 108% | CAKI-1 renal 104% | A498 renal 110% | CCRF-CEM leukemia 97.7% | MOLT-4 leukemia 113%

COc1ccc(-c2nn(-c3cccc(Cl)c3)cc2C=C(C#N)C#N)cc1
inactive: SN12C renal 10.4% | UO-31 renal 11.9%
active: SK-MEL-2 melanoma -39.4% | TK-10 renal -3.05% | ACHN renal 9.38% | CCRF-CEM leukemia -27.3% | MOLT-4 leukemia -45.9%

CC(=O)[C@@]12O[C@](C)(c3ccccc3)O[C@@H]1CC1C3CCC4=CC(=O)CC[C@]4(C)C3CC[C@@]12C (some centres undefined)
inactive: EKVX NSCLC 63.5% | SN12C renal 84% | UO-31 renal 51.6% | TK-10 renal 88.2% | ACHN renal 69.3% | CAKI-1 renal 47.5% | A498 renal 68.2% | CCRF-CEM leukemia 73.1% | MOLT-4 leukemia 23.7%

CCN(CC)CCCC(C)N=C(C1=C(C(=NC(C)CCCN(CC)CC)c2cccc(OC)c2)C(=O)NC1=O)c1cccc(OC)c1 (centres undefined)
active: SK-MEL-2 melanoma -53.7% | UO-31 renal -97.2% | TK-10 renal -31.1% | ACHN renal -64% | CAKI-1 renal -57.9% | CCRF-CEM leukemia -21.4% | MOLT-4 leukemia -15.7%
inactive: A498 renal 18.7%

Cc1nn(-c2ccccc2)c2nc(Cl)c(C=O)c(-c3ccccc3)c12
inactive: SK-MEL-2 melanoma 114% | SN12C renal 98.2% | TK-10 renal 113% | ACHN renal 114% | A498 renal 78.6% | CCRF-CEM leukemia 36.3%

Cc1cn(-c2cc(F)cc(NC(=O)c3ccc(C)c(Nc4nccc(-c5cccnc5)n4)c3)c2)cn1
active: TK-10 renal -36.3% | ACHN renal -22.3%
inactive: SK-MEL-2 melanoma 64.4% | SN12C renal 20.9% | CCRF-CEM leukemia 45.6%

CN1CCN(C2=Nc3ccccc3Oc3ccc(Cl)cc32)CC1
inactive: EKVX NSCLC 107% | SN12C renal 100% | UO-31 renal 77.1% | TK-10 renal 89.7% | ACHN renal 93.6% | CAKI-1 renal 81.5% | A498 renal 81.3% | CCRF-CEM leukemia 99.6% | MOLT-4 leukemia 80.3%

COc1ccc(-c2nn(-c3cccc(Cl)c3)cc2-c2c(C#N)c(N)n(N)c(=O)c2C#N)cc1
inactive: SK-MEL-2 melanoma 77.4% | SN12C renal 68.9% | ACHN renal 87.2% | CCRF-CEM leukemia 56.8%

CSc1nc(S(C)(=O)=O)nc2[nH]c(=O)[nH]c12
inactive: SK-MEL-2 melanoma 106% | SN12C renal 95.9% | TK-10 renal 119% | ACHN renal 97.7% | A498 renal 118% | CCRF-CEM leukemia 117% | MOLT-4 leukemia 116%

COc1ccc(-c2nc(-c3nc4ccc(C)cc4[nH]3)cc3c2[nH]c2ccccc23)cc1
inactive: SN12C renal 28.5% | TK-10 renal 45% | ACHN renal 26.8% | CAKI-1 renal 44.4% | A498 renal 68% | CCRF-CEM leukemia 29.4% | MOLT-4 leukemia 21.9%
active: SK-MEL-2 melanoma 9.81%

Cc1cn(-c2cccc(NC(=O)c3ccc(C)c(Nc4nccc(-c5cccnc5)n4)c3)c2)cn1
inactive: SK-MEL-2 melanoma 75.8% | CCRF-CEM leukemia 25%
active: SN12C renal -4.51% | UO-31 renal -22.6% | TK-10 renal -46.3% | ACHN renal -31.9% | MOLT-4 leukemia 5.78%

c1ccc(CSc2ncccc2-c2nnc(SCCN3CCOCC3)o2)cc1
inactive: EKVX NSCLC 108% | SN12C renal 114% | UO-31 renal 89.4% | TK-10 renal 118% | ACHN renal 124% | CAKI-1 renal 100% | A498 renal 107% | CCRF-CEM leukemia 103% | MOLT-4 leukemia 103%

CCOC(=O)N/N=C/c1ccc(OC)c(OC)c1
inactive: SK-MEL-2 melanoma 115% | SN12C renal 99.2% | UO-31 renal 106% | ACHN renal 106% | CAKI-1 renal 110% | A498 renal 107% | CCRF-CEM leukemia 91.4% | MOLT-4 leukemia 107%

CC(=O)/C(=C/c1ccc(Br)cc1)C(=O)c1ccccc1
active: CCRF-CEM leukemia -7.34% | MOLT-4 leukemia -5.12%
inactive: SK-MEL-2 melanoma 107% | SN12C renal 69.1% | UO-31 renal 57.4% | ACHN renal 56.1% | A498 renal 91.6%

C[N+]1(CCCCC[N+]2(C)CCCC2)CCCC1
inactive: EKVX NSCLC 80% | SN12C renal 62.4% | UO-31 renal 78.5% | TK-10 renal 108% | ACHN renal 97.2% | CAKI-1 renal 78.6% | A498 renal 108% | CCRF-CEM leukemia 67.5% | MOLT-4 leukemia 91%

Cc1ccccc1N1C(=O)c2cc(S(N)(=O)=O)c(Cl)cc2NC1C (centres undefined)
inactive: EKVX NSCLC 111% | SN12C renal 108% | UO-31 renal 82.8% | TK-10 renal 104% | ACHN renal 108% | CAKI-1 renal 103% | A498 renal 108% | CCRF-CEM leukemia 103% | MOLT-4 leukemia 84.9%

CCn1c(CSc2nc3ccccc3c(=O)n2CCc2ccccc2)n[nH]c1=S
inactive: SK-MEL-2 melanoma 103% | SN12C renal 104% | UO-31 renal 76.5% | TK-10 renal 98% | ACHN renal 96.8% | CCRF-CEM leukemia 83.9% | MOLT-4 leukemia 71%

C[C@@H](O)[C@H]1C(=O)N2C(C(=O)O)=C(SC3CN[C@H](C(=O)N(C)C)C3)[C@H](C)[C@H]12 (some centres undefined)
active: CCRF-CEM leukemia -40.1%
inactive: EKVX NSCLC 104% | SN12C renal 99.5% | UO-31 renal 78.7% | TK-10 renal 106% | ACHN renal 96.9% | CAKI-1 renal 95.2% | A498 renal 88.8% | MOLT-4 leukemia 116%

COc1ccc(Cc2cnc(N)nc2N)cc1OC
inactive: EKVX NSCLC 115% | SN12C renal 96.1% | UO-31 renal 78% | TK-10 renal 110% | ACHN renal 96.5% | CAKI-1 renal 89.1% | A498 renal 73.4% | CCRF-CEM leukemia 102% | MOLT-4 leukemia 104%

S=C1N(c2ccccc2)CN(C2CCCCC2)CN1c1ccccc1
inactive: SK-MEL-2 melanoma 106% | SN12C renal 103% | UO-31 renal 92.3% | ACHN renal 97.6% | A498 renal 103% | CCRF-CEM leukemia 80.6% | MOLT-4 leukemia 125%

CCN1CC(CCN2CCOCC2)C(C(c2ccccc2)c2ccccc2)C1=O (centres undefined)
inactive: EKVX NSCLC 97.8% | SN12C renal 98.4% | UO-31 renal 85.5% | TK-10 renal 114% | ACHN renal 107% | CAKI-1 renal 91.5% | A498 renal 79.5% | CCRF-CEM leukemia 96.4% | MOLT-4 leukemia 100%

C[C@@H](O)[C@H]1C(=O)N2C(C(=O)O)=C(SCCN=CN)C[C@H]12
active: EKVX NSCLC 7.62% | SN12C renal 2.27% | UO-31 renal -50.4% | TK-10 renal -0.459% | ACHN renal -30.6% | CAKI-1 renal -28.2% | A498 renal -36.4% | CCRF-CEM leukemia 4.2%

CC(=O)Nc1ccc(S(=O)(=O)N/N=C(\C)c2ccc(C)cc2C)cc1
inactive: SK-MEL-2 melanoma 93.1% | SN12C renal 110% | TK-10 renal 108% | ACHN renal 95.3% | A498 renal 112% | CCRF-CEM leukemia 103% | MOLT-4 leukemia 97.7%

COC(=O)c1c[nH]c2cc(OC(C)C)c(OC(C)C)cc2c1=O
inactive: EKVX NSCLC 98.8% | SN12C renal 108% | UO-31 renal 84% | TK-10 renal 113% | ACHN renal 100% | CAKI-1 renal 97.2% | A498 renal 103% | CCRF-CEM leukemia 80.9% | MOLT-4 leukemia 109%

CCc1c2c(nc3ccc(OC(=O)N4CCC(N5CCCCC5)CC4)cc13)-c1cc3c(c(=O)n1C2)COC(=O)[C@]3(O)CC
active: ACHN renal 1.66% | CAKI-1 renal -17.4% | A498 renal 9.23% | CCRF-CEM leukemia 5.44% | MOLT-4 leukemia -20.6%
inactive: EKVX NSCLC 67.2% | SN12C renal 16.2% | UO-31 renal 11.6% | TK-10 renal 81.6%

Cc1ccc(C2=NN(c3ccc(S(C)(=O)=O)cc3)C(=O)CC2)cc1
inactive: SN12C renal 39.7% | UO-31 renal 41.1% | TK-10 renal 67% | ACHN renal 54.5% | CCRF-CEM leukemia 14.9% | MOLT-4 leukemia 20%
active: SK-MEL-2 melanoma 6.35%

CC(C)C[C@H](NC(=O)Cn1cccc(CNC(=O)c2ccccc2)c1=O)B(O)O
inactive: UO-31 renal 50.9% | TK-10 renal 16.8% | ACHN renal 24.5%
active: SK-MEL-2 melanoma 7.34% | A498 renal -12.2% | CCRF-CEM leukemia 2.66% | MOLT-4 leukemia -7.9%

C#CC(C)(O)[C@@H]1C[C@H](CC(=O)O)C1(C)C (some centres undefined)
inactive: SK-MEL-2 melanoma 108% | SN12C renal 108% | UO-31 renal 87.1% | ACHN renal 110% | CAKI-1 renal 96% | A498 renal 110% | CCRF-CEM leukemia 137% | MOLT-4 leukemia 114%

O=C(Nc1ccc(OCc2nnc(-c3ccc(Cl)cc3)o2)c(F)c1)Nc1ccc(Cl)c(C(F)(F)F)c1
active: SK-MEL-2 melanoma -20.2% | ACHN renal 0.519% | A498 renal -23.7% | CCRF-CEM leukemia 4.05% | MOLT-4 leukemia -1.55%
inactive: TK-10 renal 15.5% | CAKI-1 renal 13.3%
